TPT1 inhibitor = inhibitors of Candida albicans tRNA 2'-phosphotransferase TPT1. recombinant caTPT1, FP RNA substrate dephosphorylation. inhibition, % at 5 µM. hit rate 0.81% among 300,000. AID 1962;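 active = inhibition above the mean of all tested compounds plus 3 SD, set per screening campaign, cut at about 24% in these data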;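 note: plate controls were DMSO alone for no effect and ferristatin control at 100 nM for full effect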
CendR NRP1 mod = modulators of CendR peptide binding to human neuropilin-1 | FAM-RPARPAR peptide binding to NRP-1, fluorescence polarization | hit rate 0.85% among 360,000 | O14786 | inhibition, % at 25 µM | AID 602438;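 active = inhibition or corrected inhibition above about 18%, plus a signal ratio from 0.5 to 1.5, limit read from the data, passing the limit was not always enough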
Fh CTSL1 inh = cathepsin L1 inhibition, PFM18AAP counter-screen. recombinant F. hepatica cathepsin L1, Z-Leu-Arg-MCA fluorescence. inhibition, % at 5.96 µM. hit rate 0.49% among 300,000;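 active = inhibition above the mean of all tested compounds plus 3 SD, set per screening campaign, cut at about 17% in these data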;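 note: 0% = plate median of test compound wells and 100% = 1 µM Z-Phe-Ala-diazomethylketone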
HNF4A DNA FP = change in binding of human HNF4 alpha to DNA | P41235 | HNF4a-FITC DNA binding, fluorescence polarization, 1 h | activity change, % at 10 µM | hit rate 0.3% among 360,000 | AID 1224865; in the data active = activity change above about 30%, passing the limit was not always enough
PHOSPHO1 block = inhibitors of human PHOSPHO1 phosphatase; Q8TCT1; recombinant PHOSPHO1, absorbance phosphatase assay; inhibition, % at 13.3 µM; hit rate 1.1% among 290,000; AID 1565; in the data active = inhibition above about 60%
Target sequence (Q8TCT1 whole entry, looked up): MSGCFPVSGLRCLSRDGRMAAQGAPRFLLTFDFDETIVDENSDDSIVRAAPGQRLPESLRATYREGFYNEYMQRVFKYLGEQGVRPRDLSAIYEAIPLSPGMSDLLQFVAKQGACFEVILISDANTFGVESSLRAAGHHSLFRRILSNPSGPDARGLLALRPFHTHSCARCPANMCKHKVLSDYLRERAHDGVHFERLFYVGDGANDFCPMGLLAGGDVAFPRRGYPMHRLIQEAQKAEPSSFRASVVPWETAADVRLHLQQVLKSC
Rpn11 block = inhibitors of human proteasome Rpn11; inhibition, % at 20 µM; hit rate 0.59% among 360,000; O00487; human 26S proteasome, Ub4-pepOG fluorescence polarization; 20S core pre-blocked with epoxomicin;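 active = inhibition at 20 µM, scaled to each plate's controls, above about 33%, limit read from the data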
Target sequence (O00487 whole entry, looked up): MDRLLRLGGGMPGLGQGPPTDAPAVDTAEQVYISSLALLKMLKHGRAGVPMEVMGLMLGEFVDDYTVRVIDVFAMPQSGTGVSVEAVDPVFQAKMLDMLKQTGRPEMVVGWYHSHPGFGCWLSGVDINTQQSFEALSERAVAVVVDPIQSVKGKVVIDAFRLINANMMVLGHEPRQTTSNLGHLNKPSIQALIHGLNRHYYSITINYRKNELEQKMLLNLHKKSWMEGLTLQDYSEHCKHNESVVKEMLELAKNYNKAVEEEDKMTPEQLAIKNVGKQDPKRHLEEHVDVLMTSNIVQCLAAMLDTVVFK
Rpn11 confirm = Rpn11 inhibition confirmation, single concentration; shares compounds with Rpn11 block; purified human 26S proteasome, Ub4-pepOG fluorescence polarization; proteasome pretreated with epoxomicin; inhibition, % at 20 µM; hit rate 29% among 1,900
MMP-2 inh = MMP-2 (human) inhibition counter-screen; recombinant MMP-2, FRET peptide cleavage fluorescence; hit rate 4% among 1,900; inhibition, % at 20 µM; shares compounds with Rpn11 block; AID 602330;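 note: human MMP-2 activated beforehand with APMA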
Thrombin FP = counter-screen for RPN11 inhibitors: inhibition of bovine thrombin | shares compounds with Rpn11 block | bovine thrombin cleavage of Ub4-pepOG, fluorescence polarization | inhibition, % at 20 µM | hit rate 13% among 1,900 | AID 602333;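 active = mean inhibition at least 40% at 20 µM, or signal 3 deviations below plate average, so some actives read negative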;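 note: plate controls were thrombin with DMSO for no effect and buffer wells lacking thrombin for full effect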
The depositor's hits bear a star; / = no result given; + = active, no number. Only some compounds are listed: those with a hit (about 3.3% of all), similar ones and a draw of the others. Cut-off read from the data, not from the text of the source, unless noted: active = inhibition above about 40%; inactive = the rest.

SMILES	TPT1 inhibitor	CendR NRP1 mod	Fh CTSL1 inh	HNF4A DNA FP	PHOSPHO1 block	Rpn11 block	Rpn11 confirm	MMP-2 inh	Thrombin FP
CCCc1nc2c3ccccc3ccn2c1Cc1ccc(C)cc1	/	-14.7	/	7.5	/	43.4*	35.0	24.8	18.8
O=[N+]([O-])c1ccc(/C=N/Nc2ccccn2)cc1	14.5	-25.0	2.4	15.6	14.1	41.8*	18.9	-34.6	-2.9
O=C(CCCN1C(=O)/C(=C\c2cccs2)SC1=S)NNC(=O)c1cccnc1	2.9	-43.9	1.3	12.3	28.0	165.8*	3.2	12.9	-2.2
COc1ccc(S(=O)(=O)N2CCCC(C(=O)NCc3ccncc3)C2)cc1 (centres undefined)	-2.4	-7.1	-3.7	20.2	8.9	+	-12.5	10.2	-19.0
COc1ccc(N/N=C(/C(N)=O)C2=NC(C)(C)Cc3ccccc32)cc1	1.6	-10.9	2.8	0.2	-14.1	-8.6	/	/	/
O=C(CCN1C(=O)NC2(CCCC2)C1=O)Nc1ccc(-c2nc3ccccc3s2)cc1	/	-44.8	/	25.9	/	53.4*	61.3*	33.7	47.6*
O=C(NCCc1ccccc1O)c1cc2c(cc1[N+](=O)[O-])OCO2	/	-4.4	/	2.8	/	-2.7	/	/	/
O=C(O)c1ccc(NC(=S)Nc2ccccc2)cc1	-0.8	-1.7	-2.0	5.1	15.0	34.3*	6.7	7.0	-0.7
C#CCOCCOCCOCCNc1nc(N2CCN(C(=O)CCCCCCCCCCNC(=O)[C@H]([C@@H](C)CC)n3cc(CCCCN=C(N)N)nn3)CC2)nc(N2CCN(C(=O)CCCCCCCCCCNC(=O)[C@@H]([C@H](C)O)n3cc(C)nn3)CC2)n1	3.0	15.6	-1.0	186.0	/	71.3*	15.2	-13.9	19.6
CCN(CC)c1nc2cc(C)ccc2cc1/C=C(\C#N)C(N)=O	12.2	-60.8	0.7	16.8	15.0	49.0*	14.8	10.8	9.8
CCOC(=O)N1CCN(S(=O)(=O)N2CCCC(C(=O)NCc3cc(Br)ccc3OC)C2)CC1 (centres undefined)	/	-16.3	/	-7.2	/	-7.0	/	/	/
CN1CCCNc2nc3ccccc3nc21	9.2	-75.3	2.9	4.4	10.0	45.6*	-3.2	-49.4	-7.6
Cc1nnc(-c2ccco2)c2cn(-c3cccc(Br)c3)nc12	11.5	-73.8	4.2	-24.8	13.5	45.9*	22.0	21.9	-3.8
CCn1c(SCC(=O)c2ccc(O)c(O)c2)nnc1-c1ccccc1	-2.5	-16.7	-8.7	-0.9	15.2	-1.3	/	/	/
CC(=O)Oc1ccc(-c2ccc(C(=O)NCCc3ccc(S(N)(=O)=O)cc3)cc2)cc1	-2.4	-9.7	0.4	2.2	40.5	48.5*	11.2	-16.2	9.4
Cc1ccc(-c2csc3nc[nH]c(=O)c23)cc1	-4.8	-0.7	-1.6	6.4	1.1	0.3	/	/	/
CCCCOc1ccc2c(c1)/C(=C(\C(Cl)=C(Cl)Cl)[N+](=O)[O-])N2	-41.6	-43.9	3.0	13.9	-17.0	37.3*	-47.5	36.0	-62.5
COc1cccc(NC(=O)CN(C)C(=O)c2cccc(NS(=O)(=O)c3ccc(Br)cc3)c2)c1	/	0.5	/	1.8	/	2.3	/	/	/
Cc1ccc(-n2c(-c3ccco3)nc3nc4ccccc4nc32)cc1	-1.5	-48.5	-0.1	7.5	-14.6	46.4*	42.9*	-9.1	-15.2
Cc1sc2nc(CN3CCOCC3)nc(NS(=O)(=O)c3ccccc3)c2c1C	5.6	-12.5	-1.0	-3.2	13.1	3.6	/	/	/
COc1ccc(OCC(=O)NNC(=O)c2cccs2)cc1	-2.0	2.3	-10.2	-31.2	40.3	125.4*	-28.9	-40.8	-22.4
O=c1c2ccccc2nc(/C=C/c2ccc([N+](=O)[O-])cc2)n1CCCO	2.1	-2.3	2.7	-1.1	1.9	1.7	/	/	/
CN1CC(=O)N/C1=N\C(=O)Nc1ccc(O)cc1	-2.9	11.4	1.1	-2.3	15.6	-2.9	/	/	/
CS(=O)(=O)c1nsc2nc(=O)c(/C=C3\C=Nc4ccccc43)c(N)n12	4.8	-16.2	-1.1	1.8	0.6	-4.6	/	/	/
COc1ccc(N2CCN(C(=O)Cc3ccc(S(=O)(=O)N4CCOCC4)s3)CC2)cc1	15.1	-52.6	-0.8	6.4	32.0	48.5*	11.8	32.8	2.1
SMILES	TPT1 inhibitor	CendR NRP1 mod	Fh CTSL1 inh	HNF4A DNA FP	PHOSPHO1 block	Rpn11 block	Rpn11 confirm	MMP-2 inh	Thrombin FP
Cc1ccccc1NC(=O)COc1coc(CN2CCCc3ccccc32)cc1=O	-0.1	12.7	3.5	-3.7	/	-5.5	/	/	/
O=C1CCCN1c1ccc(S(=O)(=O)Oc2cccc(Cl)c2)cc1[N+](=O)[O-]	4.6	7.8	0.4	-2.3	-1.2	3.5	/	/	/
COc1cc(/C=C2/C(=N)N3C(=NC2=O)SN=C3S(=O)(=O)C(C)C)ccc1OC(=O)c1ccco1	8.6	-162.1	-3.2	35.4	17.4	46.9*	24.8	-14.7	13.5
O=C(N/N=C/c1cc(Br)c(O)c(Br)c1)c1cc2c(ccc3ccccc32)o1	/	-105.3	/	-17.2	-2.0	73.9*	59.0*	-6.4	138.9*
COC(=O)C1=C(O)/C(=C\c2ccc(O)c(OC)c2)N=C1C	10.4	-57.3	2.7	3.0	21.7	59.9*	19.7	5.7	12.4
CC(C)(C)OC(=O)NCCCCCNC(=O)c1[nH]cnc1C(=O)N[C@@H](CCCCNC(=O)OC(C)(C)C)C(=O)OC(C)(C)C	2.4	5.2	7.3	-0.1	31.7	7.0	/	/	/
O=C1C2C3C=CC(C3)C2S(=O)(=O)C2C3C=CC(C3)C12 (centres undefined)	/	1.4	/	3.2	/	-0.2	/	/	/
O=C(c1ccc(OCc2cn3ccccc3n2)cc1)N1CCN(S(=O)(=O)c2ccccc2F)CC1	/	5.9	/	-4.5	/	-8.2	/	/	/
CC(C)CN(C(=O)COC(=O)C1=COCCO1)c1c(N)n(Cc2ccccc2)c(=O)[nH]c1=O	3.7	-1.0	4.7	-0.8	/	-0.4	/	/	/
CC(SCc1ccc(C(=O)O)o1)c1ccc(C(=O)O)o1 (centres undefined)	-1.4	-1.8	-0.9	1.7	24.2	143.2*	-8.0	-30.4	-8.0
O=c1[nH]cnc2[nH]ncc12	-3.0	1.8	1.8	0.6	3.5	-4.1	/	/	/
CN(C(=O)COC(=O)CSc1ccccc1)c1c(N)n(Cc2ccccc2)c(=O)[nH]c1=O	/	8.1	/	-0.1	/	3.1	/	/	/

Source: PubChem
